In PubChem BioAssay AID1347046 (National Center for Advancing Translational Sciences (NCATS), 2019):
In all, about 1,400 compounds went through this assay and about 940 (67%) were called active. Another 27% or so got no clear call; they are omitted. Calls follow the shape of the full dose curve. So high a share suggests a set chosen from earlier hits. A selection follows.

target: Atrial natriuretic peptide receptor 2 (Homo sapiens) (UniProt P20594); assay: Natriuretic polypeptide receptor (hNpr2) antagonism - Subtype selectivity assay; conditions: HEK293 hNpr2 GloSensor cGMP luminescence, CNP-stimulated; also: nearly all actives have a fitted effect of over 70% in size
Method: F. Fan, B. F. Binkowski, B. L. Butler, P. F. Stecha, M. K. Lewis, K. V. Wood, Novel genetically encoded biosensors using firefly luciferase. ACS Chem Biol 3, 346-351 (2008).
PROTOCOL TABLE (as described by Inglese J, Shamu CE and Guy RK. 2007) SEQUENCE No. (e.g., 1, 2, 3, etc.); PARAMETER (e.g., Cells, Incubation, Reagent, etc.); VALUE and DESCRIPTION. 1. Cells. Seed 1500 HEK293 cGMP-sensor cells expressing hNpr2 per well in 4uL into Greiner 1536-well white/solid bottom high base, TC plates. 2. Incubation. Incubate plated cells at 37C in 5% CO2, 95% RH overnight. 3. Reagent. Add 1uL per well GloSensor reagent from Promega (2% final concentration) or CO2 independent media vehicle control to respective columns of Greiner 1536-well plates. 4. Incubation. Incubate plated cells at ambient temperature for 2 h., protect from light. 5. Compounds. Library compounds and DMSO vehicle control added at 23nL per well, transferred by Pin Tool. 6. Incubation. Incubate plated cells for 30 min. at ambient temperature, protect from light. 7. Detector. GloSensor baseline pre-read luminescence measured using CCD-based camera (Viewlux). 8. Compound. Add 1uL of hNppC peptide to 1 nM final concentration to stimulate hNpr2 or CO2 independent media as vehicle control. 9. Incubation. Incubate treated cells at ambient temperature for 20 min., protect from light. 10. Detector. GloSensor post-hNppC luminescence measured using CCD-based camera (Viewlux). NOTES (numbers refer to Sequence numbers above) 1. HEK293 cells expressing hNpr2 and GIP/pGS-40F were grown to 85-95% confluence (48-72 h) in T175 culture flasks (CO2 independent media supplemented with 10% FBS, 1% Pen/Strep antibiotics, and 1 ug/mL puromycin). Trypsinize and harvest cells from T175 culture flasks and filter through 40 um cell strainer. Cells counted with Invitrogen Countess (30,000,000 - 50,000,000 cells/flask). Cells diluted to a final concentration of 375 cells/uL in CO2 independent media and a Millipore multidrop used to dispense 1500 cells per well (4uL/well) into 13 1536-well Greiner White/Solid bottom, high base tissue-culture treated (TC) plates and one Aurora 1536-well Black/Clear bottom, low base, TC plate (for visual inspection of cell health throughout the duration of the assay). 2. Cells incubated for 24 h. at 37C in 95% RH incubator with metal lid having gas-exchange holes. 3. Prepare GloSensor Reagent (Promega): Reconstitute GloSensor luciferase substrate by adding 8.2mL Hepes buffer to 250mg substrate, mix well, protect from light and stored at -80C. Prepare a fresh 12% GloSensor solution in CO2 independent supplemented plating media (see above). Mix well and store at ambient temperature, protected from light. 1uL 12% GloSensor Luciferase Reagent added (2% final concentration) to respective columns of 13 x 1536-well Greiner plate with BioRaptr, 1uL CO2 independent plating media added to respective columns as vehicle control with BioRaptr. 4. Cells incubated for 2 h. at ambient temperature, protected from light with metal lid having gas-exchange holes. 5. 23nL of library compounds or DMSO vehicle control transferred to 13 Greiner white/solid bottom high base, TC plates in 11 interplate 1:3 titrations (see Yasgar, A. et al. 2008) with Pintool. 6. Cells incubated for 30-50 min. at ambient temperature protected from light with metal lid having gas-exchange holes. 7. Read cellular baseline GloSensor luminescence in presence of test library compounds on the ViewLux [Exposure = 10 s.; Gain = High; Speed = Slow; and Binning = 2X.] 8. hNppC peptide agonist solution prepared at 1 mM (in H2O) stock concentration. From this a working dilution was prepared at 6 nM in CO2 Independent media. 1uL of 6 nM hNppC agonist (1 nM final concentration) or CO2 Independent media vehicle control dispensed into respective columns of 13 x Greiner 1536-well white/solid bottom, tissue culture plates with BioRaptr. 9. Cells incubated for 20 min. at ambient temperature, protected from light with metal lid having gas-exchange holes. 10. […]
Potency is read from the fitted curve at half-maximal effect.

Chain of Atrial natriuretic peptide receptor 2 (Homo sapiens) (P20594 whole entry, looked up): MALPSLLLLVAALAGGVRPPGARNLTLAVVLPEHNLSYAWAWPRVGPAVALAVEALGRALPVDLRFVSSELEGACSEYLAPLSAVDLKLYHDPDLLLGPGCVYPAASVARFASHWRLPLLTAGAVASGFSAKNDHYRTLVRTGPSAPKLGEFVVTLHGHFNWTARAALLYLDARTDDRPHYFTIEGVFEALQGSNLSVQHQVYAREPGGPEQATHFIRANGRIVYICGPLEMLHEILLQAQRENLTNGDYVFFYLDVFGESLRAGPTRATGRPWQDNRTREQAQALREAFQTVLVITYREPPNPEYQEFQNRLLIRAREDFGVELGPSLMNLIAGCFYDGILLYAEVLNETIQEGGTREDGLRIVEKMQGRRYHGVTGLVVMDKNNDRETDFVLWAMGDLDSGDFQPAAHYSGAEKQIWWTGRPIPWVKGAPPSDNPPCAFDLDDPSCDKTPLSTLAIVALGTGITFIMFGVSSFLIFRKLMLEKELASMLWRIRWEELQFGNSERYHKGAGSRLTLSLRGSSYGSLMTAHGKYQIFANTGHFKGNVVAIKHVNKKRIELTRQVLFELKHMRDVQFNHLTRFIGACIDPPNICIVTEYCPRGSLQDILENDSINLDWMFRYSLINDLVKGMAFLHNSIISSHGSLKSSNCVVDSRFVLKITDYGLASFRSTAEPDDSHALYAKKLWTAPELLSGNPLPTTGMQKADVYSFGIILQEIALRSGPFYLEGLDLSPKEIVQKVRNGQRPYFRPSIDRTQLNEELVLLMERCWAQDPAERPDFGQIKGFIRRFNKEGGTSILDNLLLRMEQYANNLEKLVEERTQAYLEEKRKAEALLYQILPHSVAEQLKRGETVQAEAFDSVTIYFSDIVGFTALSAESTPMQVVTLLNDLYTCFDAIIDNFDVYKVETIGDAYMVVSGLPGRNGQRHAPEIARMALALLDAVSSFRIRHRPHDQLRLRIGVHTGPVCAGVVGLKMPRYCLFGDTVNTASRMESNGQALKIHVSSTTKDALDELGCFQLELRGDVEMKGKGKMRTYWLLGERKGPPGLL

SMILES	Potency
COc1cc2c(cc1OCc1ccncc1)NC(=O)C21CCN(c2ncc(F)cn2)CC1	39.6 µM (active)
COc1cc2c(cc1Oc1cccc(N(C)C)c1)NC(=O)C21CCN(CCC(C)C)CC1	28 µM (active)
CCC(CC)c1cc([C@H]2CN3CC[C@H]2C[C@@H]3CNS(=O)(=O)Cc2ccccc2)nc(-c2ccncc2)n1	21.7 µM (active)
CCC(CC)c1cc([C@H]2CN3CC[C@H]2C[C@@H]3CNC(=O)NCc2ccccc2)nc(-c2ccncc2)n1	12.2 µM (active)
COc1cc2c(cc1Oc1cccc(N(C)C)c1)NC(=O)C21CCN(Cc2ccccn2)CC1	21.7 µM (active)
COc1cc2c(cc1Oc1cccc(N(C)C)c1)NC(=O)C21CCN(c2cnccn2)CC1	19.3 µM (active)
